Source: PubChem
Hits are enriched below; roughly 2% of the tested compounds scored in any of these assays.
CTSL1 counter: Fasciola hepatica cathepsin L1 inhibitors, primary screen, counter-screen for PFM18AAP inhibitor project, biochemical, QFRET, fluorogenic peptide substrate; actives 0.49% (n = 300,000); recombinant F. hepatica cathepsin L1, Z-Leu-Arg-MCA fluorescence; inhibition, % at 5.96 µM;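 active means inhibition above the mean of all tested compounds plus 3 SD, set per screening campaign, cut at about 17% in these data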
A3A deaminase: APOBEC3A ssDNA deaminase inhibitors, primary screen, selectivity assay for APOBEC3G inhibitor project, biochemical, FAM/TAMRA oligo cleavage fluorescence; AID 493011, 2011; actives 0.41% (n = 330,000); DNA dC->dU-editing enzyme APOBEC-3A (Homo sapiens), P31941; inhibition, % at 20 µM; recombinant A3A, FAM/TAMRA ssDNA deamination fluorescence;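 active means at least 40% inhibition at 20 µM here, with at most 30% in a related deaminase screen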
Target sequence (P31941 whole entry, looked up): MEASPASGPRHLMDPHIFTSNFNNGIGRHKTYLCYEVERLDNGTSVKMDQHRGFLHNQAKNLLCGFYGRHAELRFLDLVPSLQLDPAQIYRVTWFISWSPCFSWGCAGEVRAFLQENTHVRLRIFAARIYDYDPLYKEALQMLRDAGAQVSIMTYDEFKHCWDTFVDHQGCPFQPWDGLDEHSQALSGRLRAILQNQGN
sPLA2-III inh: human group III sPLA2 inhibitors, primary screen, biochemical, QFRET, BODIPY PC-A2 liposome substrate | QFRET BODIPY PC-A2 liposome hydrolysis, fluorescence | actives 0.56% (n = 370,000) | AID 743126, 2013 | Group 3 secretory phospholipase A2 (Homo sapiens), Q9NZ20 | inhibition, % at 12.2 µM;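 active means inhibition above mean plus 3 SD of compounds lying within the high and low control bounds, cut at about 19% in these data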
Target sequence (Q9NZ20 whole entry, looked up): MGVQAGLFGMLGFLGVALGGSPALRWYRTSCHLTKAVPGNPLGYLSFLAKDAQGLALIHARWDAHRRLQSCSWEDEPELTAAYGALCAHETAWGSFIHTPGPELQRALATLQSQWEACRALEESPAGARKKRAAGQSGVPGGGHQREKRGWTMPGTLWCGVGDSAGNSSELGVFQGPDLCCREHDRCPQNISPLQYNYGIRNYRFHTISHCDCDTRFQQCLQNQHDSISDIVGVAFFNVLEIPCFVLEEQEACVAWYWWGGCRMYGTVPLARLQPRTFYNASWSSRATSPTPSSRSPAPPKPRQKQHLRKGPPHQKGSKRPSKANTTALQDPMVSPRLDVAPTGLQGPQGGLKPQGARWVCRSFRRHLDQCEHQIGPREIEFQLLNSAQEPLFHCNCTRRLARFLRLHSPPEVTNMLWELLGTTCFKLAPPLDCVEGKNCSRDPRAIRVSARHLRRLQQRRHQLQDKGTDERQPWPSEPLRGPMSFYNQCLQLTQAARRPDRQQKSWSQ
APOBEC3G inh: APOBEC3G DNA deaminase inhibitors, primary screen, biochemical, fluorescence, single-stranded DNA substrate, uHTS | DNA dC->dU-editing enzyme APOBEC-3G (Homo sapiens), Q9HC16 | recombinant A3G, ssDNA deamination FAM/TAMRA fluorescence | inhibition, % at 20 µM | actives 0.28% (n = 330,000) | AID 493012, 2011;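 active means inhibition of at least 40% at 20 µM, with no more than 30% in the related APOBEC3A deaminase screen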
NALP1 inh: NALP1 inflammasome inhibitors in reconstituted yeast, colorimetric, S. cerevisiae, triplicate retest. S. cerevisiae NALP1/ASC/caspase-1 growth, X-gal OD620, 72 h. inhibition, % at 10 µM. actives 0.61% (n = 280,000). AID 2071, 2009; in the data active means inhibition mostly above about 24%, no sharp cut-off; inactive means mostly below about 32%
Each line names hits and unclear results; the compound was inactive in the other large screens; ! = not confirmed by another sample.

CCN(c1ccc(NC(=O)COC(=O)c2cccs2)cc1)C(C)C	none
C[C@H](CO)N1C[C@H](C)[C@@H](CN(C)C(=O)Nc2cccc(Oc3ccccn3)c2)OCc2cnnn2CCCC1=O	none (no result: CTSL1 counter, A3A deaminase, APOBEC3G inh, NALP1 inh)
O=Cc1ccc(O)c2ncccc12	NALP1 inh 82.2 (no result: CTSL1 counter, sPLA2-III inh)
COc1cc(/C(C)=N\NC(N)=S)cc(OC)c1OC	CTSL1 counter 18.0
Cc1ccc(/C=C/c2ccc(=O)n(Cc3ccccc3Cl)n2)cc1	NALP1 inh 37.0
CC(C)N1CC(O)=C(c2nc3ccccc3[nH]2)C1=N	none
CC(C)CCNC(=O)C(NS(=O)(=O)c1ccc2c(c1)c(=O)n(C)c(=O)n2C)c1ccccc1 (stereo not given)	NALP1 inh 44
O=C(CSCc1ccc(F)cc1)NCc1ccc(F)cc1	NALP1 inh 27.9
O=C(O)c1cc(O)c2c(c1)[C@@H]([C@H]1c3cc(C(=O)O)cc(O)c3C(=O)c3c(O[C@@H]4O[C@H](CO)[C@@H](O)[C@H](O)[C@H]4O)cccc31)c1cccc(OC3O[C@H](CO)[C@@H](O)[C@H](O)[C@H]3O)c1C2=O (stereo not given in full)	none (no result: NALP1 inh)
Cc1ccc(/C=C(\C#N)C(=O)NCCN2CCOCC2)cc1	NALP1 inh 20.8
O=C(COC(=O)CNC(=O)C1CCCCC1)Nc1ccc(Cl)cn1	CTSL1 counter 29 (no result: NALP1 inh)
O=C(Nc1nc2c(s1)CCCC2)c1cccnc1	none (no result: sPLA2-III inh)
CN(C)S(=O)(=O)c1cccc(C(=O)N/N=C\c2ccnc3ccccc23)c1	none (no result: CTSL1 counter, A3A deaminase, APOBEC3G inh, NALP1 inh)
CCOC(=O)[C@]12CCCC=C1N(CCCOC)C(=O)[C@@H]2CC(=O)N1CCCCC1	none (no result: CTSL1 counter, A3A deaminase, APOBEC3G inh, NALP1 inh)
Cc1ccc(S(=O)(=O)NNC(=O)c2snnc2C)cc1	NALP1 inh 37.0
CC(C)n1cc(-c2ccc(Cl)cc2)cc(C#N)c1=O	NALP1 inh 31.1
O=C1C=C(N2CCOCC2)c2cccc3cccc1c23	none (no result: CTSL1 counter, A3A deaminase, APOBEC3G inh, NALP1 inh)
O=C(Cc1cccs1)Nc1ccc(S(=O)(=O)Nc2ncccn2)cc1	none
O=C(Nc1nc2c(s1)CCCC2)Oc1ccccc1	CTSL1 counter 28
CN(Cc1ccccc1F)C(=O)C1CCC(CNS(=O)(=O)c2cccc3cccnc23)CC1 (stereo not given)	none (no result: CTSL1 counter, A3A deaminase, APOBEC3G inh, NALP1 inh)
Cn1ncc(Br)c1C(=O)NC1CCCCCCC1	none (no result: CTSL1 counter)
Cn1c(SCCc2ccccc2)nnc1-c1ccco1	none (no result: CTSL1 counter, A3A deaminase, APOBEC3G inh, NALP1 inh)
N#CCC(=O)N/N=C/c1cn(Cc2cccc3ccccc23)c2ccccc12	NALP1 inh 41.3
N#Cc1ccccc1N1CCN(S(=O)(=O)c2ccc3c(c2)CCC(=O)N3)CC1	none (no result: CTSL1 counter, A3A deaminase, APOBEC3G inh, NALP1 inh)
COc1ccc(CN2C[C@]3(C=C4CCCCC4n4c(=O)n(-c5ccccc5)c(=O)n43)N=C2NC(=O)c2ccccc2)c(OC)c1 (stereo not given in full)	none (no result: CTSL1 counter, A3A deaminase, APOBEC3G inh, NALP1 inh)
N#CCC(=O)N/N=C/c1cn(Cc2ccc(Cl)c(Cl)c2)c2ccccc12	none
C(=C\c1nc(N2CCCC2)c2ccccc2n1)/c1ccccc1	NALP1 inh 64
CC(C)N=C1NN=C(c2ccc(F)cc2)CS1	CTSL1 counter 16.8
CCCCS(=O)(=O)N1CCCC(C(=O)NCCc2ccccc2)C1 (stereo not given)	none
CC(=O)NC(C)C(=O)N1CCCC1C(=O)N1CCCC1C(=O)NC(C)C(=O)NC1C(=O)NC(CC(C)C)C(=O)NC2CCCCNC(=O)CCC(C(=O)NC(Cc3ccc(O)cc3)C(=O)O)NC(=O)C3CCC(=O)OCC(NC(=O)C4CCCN4C(=O)C(Cc4c[nH]c5ccccc45)NC2=O)C(=O)NC(CC(=O)OC1C)C(=O)NC(Cc1c[nH]c2ccccc12)C(=O)N3 (stereo not given)	none (no result: CTSL1 counter, A3A deaminase, APOBEC3G inh, NALP1 inh)
Cc1c2ccccc2nc2ccccc12	none (no result: NALP1 inh)
O=C(NC1CCCCC1)c1cc([N+](=O)[O-])ccc1N1CCCC1	CTSL1 counter 34
COc1ccc(CNCC(O)(c2ccccc2)c2ccc(Cl)cc2)cc1 (stereo not given)	NALP1 inh 57
C/C(=N/NC(=O)c1cc2ccccc2cc1O)C1C(=O)c2ccccc2C1=O	sPLA2-III inh 29
CC(=O)CSc1nc2c(c(=O)[nH]c(=O)n2C)n1Cc1cccc(Br)c1	CTSL1 counter 35
CCn1c(SCC(=O)Nc2oc(-c3ccccc3)c(-c3ccccc3)c2C#N)nnc1-c1ccco1	none
OC(CNCC1CCCO1)Cn1c2ccc(Cl)cc2c2cc(Cl)ccc21 (stereo not given)	NALP1 inh 28
O=C1C(Cl)=C(N2CCOCC2)C(=O)N1c1ccc(Br)cc1	CTSL1 counter 35
COc1ccc(Nc2nnc(SCc3cc([N+](=O)[O-])cc4c3OCOC4)s2)cc1	NALP1 inh 44
Cc1nc2c(O)cccc2cc1CO	NALP1 inh 36
CCOc1cc(CNc2ccccc2)cc(Br)c1OCc1ccc(F)cc1	NALP1 inh 43
CC(=O)n1c2ccccc2c2nc3ccccc3nc21	NALP1 inh 30.4 (no result: sPLA2-III inh)
O=C(CC(c1ccco1)C1CCCCC1=O)c1ccco1 (stereo not given)	CTSL1 counter 64
COc1ccc(-c2ncnc(C(F)(F)F)c2-c2csc(C)n2)c(O)c1	CTSL1 counter 18.4
CCOc1ccc(-n2c(SC/C=C/c3ccccc3)nnc2-c2ccco2)cc1	none (no result: CTSL1 counter, A3A deaminase, APOBEC3G inh, NALP1 inh)
COCCCN1C(=O)[C@H](CC(=O)NCc2ccccc2)[C@]2(C(=O)OC)CCCCC=C12	none (no result: CTSL1 counter, A3A deaminase, APOBEC3G inh, NALP1 inh)
CCN1CCN(c2ccc(S(=O)(=O)N3CCCCC3)cc2NC(=O)COc2ccc(Cl)cc2)CC1	none (no result: NALP1 inh)
Cc1c(Cl)sn(-c2ccc(Cl)cc2)c1=O	APOBEC3G inh 44, NALP1 inh 98 (no result: CTSL1 counter)
CCOc1ccc2c(c1)C(c1cccs1)=NNC(c1cccnc1)=N2	NALP1 inh 30
CCCn1c(=N)n(CC(=O)c2ccc(Cl)cc2)c2ccccc21	none
Cc1cc(C(=O)NCCCN2CCN(C3CCCCC3)CC2)n(-c2ccccc2)n1	A3A deaminase 43
COc1cccc(N2CCN(CC(=O)NCc3cccc(OC)c3OC)CC2)c1	none (no result: CTSL1 counter, A3A deaminase, APOBEC3G inh, NALP1 inh)
O=C(CCl)NN1C(=O)NC(c2ccccc2)(c2ccccc2)C1=O	CTSL1 counter 79.5
OCCOCCn1c(C(CO)Nc2nc(-c3ccccc3Br)cs2)nc2ccccc21 (stereo not given)	CTSL1 counter 21 (no result: NALP1 inh)
c1ccc2cc3[nH]c(CNc4nc(N5CCOCC5)nc5c4ncn5-c4ccsc4)nc3cc2c1	none (no result: CTSL1 counter, A3A deaminase, APOBEC3G inh, NALP1 inh)
CN(CCOC(=O)c1occ2ccccc12)C1CN(Cc2cn(Cc3ccccc3Cl)nn2)S(=O)(=O)C1 (stereo not given)	none (no result: CTSL1 counter, A3A deaminase, APOBEC3G inh, NALP1 inh)
CCCC1CCC2(CC1)CCC2OC(=S)Nc1ccccc1 (stereo not given)	none (no result: CTSL1 counter, A3A deaminase, APOBEC3G inh, NALP1 inh)
COc1cccc(N2CCN(CC(=O)N(C)Cc3ccccc3Cl)CC2)c1	none (no result: CTSL1 counter, A3A deaminase, APOBEC3G inh, NALP1 inh)
COc1ccc2c(c1)OC[C@H]1[C@H]2N2C(=O)c3ccc(F)cc3NC(=O)[C@@]2(C)[C@H]1c1ccccc1	sPLA2-III inh 38 (no result: CTSL1 counter, A3A deaminase, APOBEC3G inh, NALP1 inh)
Cc1cc(Nc2cccc(F)c2)nc(NCc2ccccc2)n1	NALP1 inh 72
CC1Sc2ccc(S(=O)(=O)CCC(=O)N3CCc4ccccc43)cc2NC1=O (stereo not given)	none
COc1cc(Oc2ccccc2)nc(N)n1	CTSL1 counter 29.6 (no result: NALP1 inh)
O=C(CCl)N1CCCC1c1ccc2c(c1)OCCO2 (stereo not given)	CTSL1 counter 75
